Measurements from PubChem BioAssay (NCATS).
Inconclusive results are not listed. Where a call stands in place of a potency, no number is given. Calls of active or inactive are those of the source. Unless noted, calls come from the whole dose curve; as a rule, active = well fitted curve in the direction sought with a large enough effect; inconclusive = small, poorly fitted or top-dose-only effect, or another doubt; inactive = no such curve, though single readings can be large; an effect the other way counts as inactive or inconclusive.

What was measured:
[1] = qHTS for differential inhibitors of proliferation of Plasmodium falciparum line D10 (AID 1877);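 note: parasites grown with compound for 72 h before DNA staining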; note: potency is the fitted concentration of half-maximal effect
[2] = qHTS for differential inhibitors of proliferation of Plasmodium falciparum line Dd2 (AID 1882); details: Potency: Plasmodium falciparum Dd2 proliferation inhibition; note: nearly all actives have a fitted effect of over 65% in size; note: potency is the fitted concentration of half-maximal effect
In short: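 SYBR Green DNA fluorescence (ex 485, em 535 nm) after overnight lysis quantifies parasite growth; compound exposure lasted 72 h at 37 C on infected red cells at 2.5% hematocrit, 0.3% parasitemia (final). Artemisinin 0.29 uM and vehicle wells define normalization.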

[3] = qHTS for differential inhibitors of proliferation of Plasmodium falciparum line W2 (AID 1883); details: Potency: Plasmodium falciparum W2 proliferation inhibition;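 note: parasites grown with compound for 72 h before lysis and staining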; note: potency is the fitted concentration of half-maximal effect
[4] = qHTS for differential inhibitors of proliferation of Plasmodium falciparum line HB3 (AID 1886); details: Potency: Plasmodium falciparum HB3 proliferation inhibition;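 note: parasites grown with compound for 72 h before SYBR Green readout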; note: potency is the fitted concentration of half-maximal effect
[5] = qHTS Assay for Modulators of Human Peripheral Myelin Protein 22 (PMP22) Expression/Activity (AID 1967; active = well fitted curve in the direction sought with a large enough effect in the signal ratio; the % refers to the signal ratio)
In short: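 MSC80 mouse Schwann cells stably carrying Pmp22 promoter–green click beetle luciferase plus EF-alpha–red luciferase control were dosed for 24h at 37 °C. Dual-colour luminescence was filter-overlap corrected; %Activity came from green/red ratio versus untreated cells.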

[6] = target: ATP-dependent DNA helicase Q1 (Homo sapiens) (UniProt P46063); assay: qHTS Validation Assay for Inhibitors of RecQ-Like Dna Helicase 1 (RECQ1) (AID 2353); note: potency is the fitted concentration of half-maximal effect
In short: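 RECQ1T1 50 nM; forked duplex (20 bp + 30-nt ss tails) 200 nM, ATP 2 mM final; pH 8.0, 2 mM MgCl2, 2.5 ug/ml poly(dI-dC); 15 min compound preincubation; discontinuous kinetic read over 2 h at RT.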

[7] = target: RecQ-like DNA helicase BLM (Homo sapiens) (UniProt P54132); assay: qHTS Validation Assay for Inhibitors of Bloom's syndrome helicase (BLM) (AID 2364); note: potency is the fitted concentration of half-maximal effect
In short: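 50 nM BLM preincubated 15 min at room temperature with compound in pH 8.0 Tris buffer containing 2.5 ug/ml poly(dI-dC); started with 200 nM TAMRA/BHQ-2 forked duplex and 2 mM ATP (final). Unwinding read as TAMRA fluorescence increase, two reads 2 h apart.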

[8] = target: Ferritin light chain (Equus caballus) (UniProt P02791); assay: qHTS Validation Assay for Identification of Novel General Anesthetics (AID 2323); note: series mostly up to about 77 µM
In short: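 Competitive displacement of profluorescent 1-aminoanthracene (1-AMA, 50% saturated solution in PBS) from 10 uM horse-spleen apoferritin. Compounds incubated 10 min at room temperature; fluorescence read at 380 nm excitation/535 nm emission, normalized to free 1-AMA and complex, fitted with four-parameter Hill equation.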

Sequence of ATP-dependent DNA helicase Q1 (Homo sapiens) (P46063 whole entry, looked up): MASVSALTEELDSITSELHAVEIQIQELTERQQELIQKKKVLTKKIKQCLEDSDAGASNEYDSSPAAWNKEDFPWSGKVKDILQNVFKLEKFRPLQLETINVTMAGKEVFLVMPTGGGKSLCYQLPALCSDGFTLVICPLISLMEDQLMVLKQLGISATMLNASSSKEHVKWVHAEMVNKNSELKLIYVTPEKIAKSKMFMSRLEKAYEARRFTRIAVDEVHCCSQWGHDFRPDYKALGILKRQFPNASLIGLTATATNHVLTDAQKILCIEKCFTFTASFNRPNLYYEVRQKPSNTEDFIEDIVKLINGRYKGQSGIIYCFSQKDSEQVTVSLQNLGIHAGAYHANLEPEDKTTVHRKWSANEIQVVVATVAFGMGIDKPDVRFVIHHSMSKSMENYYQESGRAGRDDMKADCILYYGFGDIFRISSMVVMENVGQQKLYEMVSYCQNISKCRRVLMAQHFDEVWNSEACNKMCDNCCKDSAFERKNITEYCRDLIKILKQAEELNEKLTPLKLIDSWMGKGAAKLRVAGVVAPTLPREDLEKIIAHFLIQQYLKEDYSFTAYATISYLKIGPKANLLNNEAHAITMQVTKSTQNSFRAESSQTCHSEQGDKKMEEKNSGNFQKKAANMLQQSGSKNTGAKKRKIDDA
Sequence of RecQ-like DNA helicase BLM (Homo sapiens) (P54132 whole entry, looked up): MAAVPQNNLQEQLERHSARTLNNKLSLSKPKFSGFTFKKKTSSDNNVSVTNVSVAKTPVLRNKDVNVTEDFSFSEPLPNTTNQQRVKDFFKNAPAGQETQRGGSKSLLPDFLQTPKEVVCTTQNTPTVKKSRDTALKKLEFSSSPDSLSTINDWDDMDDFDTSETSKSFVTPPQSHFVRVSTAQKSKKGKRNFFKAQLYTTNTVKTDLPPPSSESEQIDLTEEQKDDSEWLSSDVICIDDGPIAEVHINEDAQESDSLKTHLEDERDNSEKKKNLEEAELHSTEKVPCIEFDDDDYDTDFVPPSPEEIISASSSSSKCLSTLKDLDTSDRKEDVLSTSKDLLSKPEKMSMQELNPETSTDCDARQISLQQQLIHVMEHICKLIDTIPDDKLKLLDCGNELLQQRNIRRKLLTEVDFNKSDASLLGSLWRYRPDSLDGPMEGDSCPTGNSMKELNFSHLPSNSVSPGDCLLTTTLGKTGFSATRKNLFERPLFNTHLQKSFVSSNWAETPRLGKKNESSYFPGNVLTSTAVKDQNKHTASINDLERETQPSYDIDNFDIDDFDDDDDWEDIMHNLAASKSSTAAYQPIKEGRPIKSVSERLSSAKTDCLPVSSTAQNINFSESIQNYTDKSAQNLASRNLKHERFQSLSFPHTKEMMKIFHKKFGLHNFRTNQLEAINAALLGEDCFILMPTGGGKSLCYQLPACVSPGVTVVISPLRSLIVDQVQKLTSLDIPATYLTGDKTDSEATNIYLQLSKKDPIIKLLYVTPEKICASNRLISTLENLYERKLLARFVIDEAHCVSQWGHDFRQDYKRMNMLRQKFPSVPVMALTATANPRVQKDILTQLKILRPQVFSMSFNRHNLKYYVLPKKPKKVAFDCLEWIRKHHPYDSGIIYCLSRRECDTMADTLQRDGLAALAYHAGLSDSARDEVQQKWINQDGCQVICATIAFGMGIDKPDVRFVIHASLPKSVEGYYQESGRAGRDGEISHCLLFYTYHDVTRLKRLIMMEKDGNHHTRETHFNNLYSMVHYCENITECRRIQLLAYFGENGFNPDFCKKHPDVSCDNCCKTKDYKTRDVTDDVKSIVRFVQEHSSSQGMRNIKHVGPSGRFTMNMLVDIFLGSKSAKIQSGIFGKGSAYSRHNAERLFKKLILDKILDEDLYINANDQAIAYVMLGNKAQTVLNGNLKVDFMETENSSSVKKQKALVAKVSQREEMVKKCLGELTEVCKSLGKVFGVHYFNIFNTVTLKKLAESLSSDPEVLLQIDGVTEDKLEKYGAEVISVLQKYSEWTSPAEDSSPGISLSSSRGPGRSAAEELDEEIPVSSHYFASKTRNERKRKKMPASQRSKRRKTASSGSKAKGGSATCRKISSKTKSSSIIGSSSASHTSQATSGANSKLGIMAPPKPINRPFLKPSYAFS
Sequence of Ferritin light chain (Equus caballus) (P02791 2-175 limits assumed): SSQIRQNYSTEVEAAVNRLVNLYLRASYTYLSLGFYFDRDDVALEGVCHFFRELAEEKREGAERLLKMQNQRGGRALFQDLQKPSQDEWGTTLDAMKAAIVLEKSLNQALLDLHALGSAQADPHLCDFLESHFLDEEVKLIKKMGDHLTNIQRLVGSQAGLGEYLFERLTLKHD

SMILES | Potency [1] | Potency [2] | Potency [3] | Potency [4] | outcome [5] | Potency [6] | Potency [7] | Potency [8]
NCCCCN | inactive | inactive | inactive | inactive | inactive | inactive | inactive | 
N[C@@H](CCC(=O)N[C@H](CSN=O)C(=O)NCC(=O)O)C(=O)O | inactive | inactive | inactive | inactive |  | inactive |  | inactive
CC(C)NCC(O)COc1ccc(CC(N)=O)cc1 (centres undefined) | inactive | inactive | inactive | inactive | inactive | inactive | inactive | inactive
O=C(O)C1CN(CCCP(=O)(O)O)CCN1 (centres undefined) | inactive | inactive | inactive | inactive | inactive |  | inactive | inactive
N=C(N)c1ccc(N)cc1 | inactive | inactive | 14.1 µM (active) | inactive | inactive | inactive | inactive | 
O=C(O)CCC(=O)N1CCCC1C(=O)O (centres undefined) | inactive | inactive | inactive | inactive | inactive | inactive |  | 
O=C(O)c1ccccc1Nc1ccccc1 | inactive | inactive | inactive | inactive |  | inactive |  | inactive
CCn1c(=O)[nH]c2cc(Cl)c(Cl)cc21 | inactive | inactive | inactive | inactive |  | inactive |  | inactive
CC(=O)/C(C)=N/O | inactive | inactive | inactive | inactive |  | inactive |  | inactive
NC1CONC1=O (centres undefined) | inactive | inactive | inactive | inactive | inactive | inactive |  | 
NC(=O)CC[C@H](N)C(=O)O | inactive | inactive | inactive | inactive |  | inactive |  | inactive
O=c1[nH]ccc2c(O)cccc12 | inactive | inactive | inactive | inactive |  | inactive |  | inactive
CCOC(=O)C12CC1/C(=N/O)c1ccccc1O2 (centres undefined) | inactive | inactive | inactive | inactive |  | inactive |  | inactive
[Li+] | inactive | inactive | inactive | inactive | inactive | inactive | inactive | 
CCCCCCCCCCCCCCCCCCOC[C@H](COP(=O)([O-])OCC[N+](C)(C)C)OC | inactive | inactive | inactive | inactive | inactive | inactive |  | 
CC(C)Cn1c(=O)n(C)c(=O)c2[nH]cnc21 | inactive | inactive | inactive | inactive | inactive | inactive | inactive | inactive

SMILES | Potency [1] | Potency [2] | Potency [3] | Potency [4] | outcome [5] | Potency [6] | Potency [7] | Potency [8]
CCCCCCC/C=C\CCCCCCCCC(=O)O | inactive | inactive | inactive | inactive | inactive |  | 28.2 µM (active) | 
CN1CCCC1CCOC(C)(c1ccccc1)c1ccc(Cl)cc1 (centres undefined) | 11.2 µM (active) | 10 µM (active) | 2.51 µM (active) | 5.01 µM (active) |  | inactive |  | inactive
CCCN(CCc1ccccc1)C1CCc2c(O)cccc2C1 (centres undefined) | 5.01 µM (active) | 2 µM (active) | 1 µM (active) | 2.51 µM (active) |  | inactive | inactive | 
Nc1ccc(-c2nc3ccc(-c4nc5ccc(N)cc5[nH]4)cc3[nH]2)cc1 | 0.708 µM (active) | 1 µM (active) | 0.251 µM (active) | 0.794 µM (active) |  | 8.91 µM (active) | 22.4 µM (active) | inactive
C=CCN1CCc2c(cc(O)c(O)c2Br)[C@@H](c2ccccc2)C1 | 11.2 µM (active) | 8.91 µM (active) | 3.98 µM (active) | 7.08 µM (active) |  | inactive |  | inactive
CC(N)=O | inactive | inactive | inactive | inactive |  | inactive |  | inactive
O[Si](CCCN1CCCCC1)(c1ccc(F)cc1)C1CCCCC1 (centres undefined) | 0.0282 µM (active) | 0.141 µM (active) | 0.0631 µM (active) | 0.0708 µM (active) |  | inactive |  | 
CCCCCCN(CCCCCC)C(=O)Cc1c(-c2ccc(F)cc2)[nH]c2ccccc12 | 12.6 µM (active) | 10 µM (active) | 3.55 µM (active) | 7.08 µM (active) |  | inactive |  | 
COc1ccc(NC(=O)c2ccc(-c3ccc(-c4noc(C)n4)cc3C)cc2)cc1N1CCN(C)CC1 | 2.51 µM (active) | 5.62 µM (active) | 3.98 µM (active) | 2.82 µM (active) |  | inactive | inactive | inactive
CC(C)(C)c1cc(/C=C(\C#N)C(N)=S)cc(C(C)(C)C)c1O | 8.91 µM (active) | 8.91 µM (active) | 2.82 µM (active) | 6.31 µM (active) |  | inactive |  | 
N[C@H](C(=O)O)[C@H]1C[C@@H]1C(=O)O | inactive | inactive | inactive | inactive |  | inactive | inactive | inactive
CN(C)C(=O)/N=N/C(=O)N(C)C | inactive | inactive | inactive | inactive |  | inactive | inactive | inactive
NC(N)=N[C@@H](CCC(=O)O)C(=O)O | inactive | inactive | inactive | inactive |  | inactive |  | 
NC(N)=[N+]1CCc2ccccc2C1 | inactive | inactive | inactive | inactive |  | inactive | inactive | inactive
C=CCN1CCc2c(cc(O)c(O)c2Cl)C(c2ccccc2)C1 (centres undefined) | 12.6 µM (active) | 10 µM (active) | 3.55 µM (active) | 7.08 µM (active) |  | inactive |  | 
